Measurements published in PubChem BioAssay AID2284375 (EPA ToxCast).
Records with an inconclusive call do not appear. Calls of active or inactive are those of the source. How the source made its calls: active means hit-call score of the fitted dose curve at least 0.9, where 1 is the maximum; inconclusive means response in the unintended direction; inactive means score below 0.9.

Biological target: Estrogen receptor (Homo sapiens) (UniProt P03372)
Assay: ERF_US_NR_hESR1: Eurofins (ERF) Nuclear Receptor (NR) Cell Based Protein-Protein Interaction LeadHunter Assay for human Estrogen Receptor alpha (ERa) Agonism
Experimental: ERF_US_NR_hESR1 is a cell-based, single-readout assay that uses extracted gene-proteins in a cell-line assay. Measurements were taken 5 hours after chemical dosing in a 384-well plate. See ERalpha Human Estrogen NHR Cell Based Agonist Protein-Protein Interaction Assay, DiscoverX.ERF_US_NR_hESR1 is an assay component calculated from the ERF_US_NR_hESR1 assay. It is designed to […].Data from the assay component ERF_US_NR_hESR1 was analyzed at the assay endpoint, ERF_US_NR_hESR1, in the positive analysis fitting direction relative to DMSO as the negative control and baseline of activity. Using a type of binding reporter, gain-of-signal activity can be used to understand changes in binding as they relate to gene ESR1. To generalize the intended target to other relatable targets, this assay endpoint is annotated to the nuclear receptor intended target family, where the subfamily is steroid.
Cells were seeded in a total volume of 20 uL into white walled, 384-well microplates and incubated at 37C overnight prior to testing. Briefly, intermediate dilution of sample stocks was performed to generate 5X sample in assay buffer. 5 uL of 5X sample was added to cells and incubated at37C for 300 minutes. Final assay vehicle concentration was 1%. The results are expressed as a percent efficacy of the control ligand.

Sequence of Estrogen receptor (Homo sapiens) (P03372 whole entry, looked up): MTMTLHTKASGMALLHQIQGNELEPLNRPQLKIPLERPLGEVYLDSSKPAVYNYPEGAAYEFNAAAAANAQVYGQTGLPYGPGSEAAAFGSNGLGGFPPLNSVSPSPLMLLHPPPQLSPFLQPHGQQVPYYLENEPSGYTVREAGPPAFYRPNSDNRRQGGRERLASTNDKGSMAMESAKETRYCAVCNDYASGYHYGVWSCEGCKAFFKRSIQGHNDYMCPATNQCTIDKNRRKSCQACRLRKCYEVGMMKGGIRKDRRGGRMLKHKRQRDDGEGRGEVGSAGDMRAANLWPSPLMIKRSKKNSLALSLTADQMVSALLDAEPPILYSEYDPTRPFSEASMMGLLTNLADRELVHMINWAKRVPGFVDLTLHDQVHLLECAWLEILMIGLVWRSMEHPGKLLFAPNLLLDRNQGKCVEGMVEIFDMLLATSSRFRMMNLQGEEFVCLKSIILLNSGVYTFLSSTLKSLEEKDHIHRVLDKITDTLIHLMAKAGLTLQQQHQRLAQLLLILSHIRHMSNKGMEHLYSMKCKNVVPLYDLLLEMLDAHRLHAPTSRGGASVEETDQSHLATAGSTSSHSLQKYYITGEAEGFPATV

SMILES | outcome | AC50
NS(=O)(=O)C(F)(F)C(F)(F)C(F)(F)C(F)(F)C(F)(F)C(F)(F)C(F)(F)C(F)(F)F | inactive | –
OCC(F)(F)OC(F)(F)C(F)(F)OC(F)(F)C(F)(F)OC(F)(F)CO | inactive | –
OCC(F)(F)OC(F)(F)C(F)(F)OC(F)(F)C(F)(F)OC(F)(F)F | – | 19.5 µM (active)
